We go through 14 molecules from PubChem BioAssay.

Broadly, the inhibition is the relative decrease from the control value, in per cent.

Activity calls are given as the source filed them.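 Rule for the calls, unless noted: active = visual image review flags a hit and inhibition of aggregation exceeds 20%; inconclusive = visual hit but inhibition at or below 20%; inactive = no hit on visual image review.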

Test [1] in a line: inhibitors of TNFa-induced NFkB p65 translocation, primary screen, imaging, HUVEC, MLSMR starter and 10KST1 sets (AID 438;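 active = inhibition above 20% together with a positive visual image hit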;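 note: compound added about 3h40 before a 20 min TNFalpha stimulation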;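 for inhibition: signal is the nuclear over cytoplasmic p65 intensity ratio per well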). Conditions: HUVEC TNFa-induced p65 nuclear translocation; cell count: measured here: nuclei count (cytotoxicity indicator), at 2.08 µM; inhibition: at 2 µM, stronger effect = higher value, 0% TNFa-plus-vehicle, 100% no-TNFa wells.
The nature of test [2]: inhibitors of mutant huntingtin aggregation, primary screen, imaging, exon1htt(103Q)mCFP cells, high-content imaging (AID 483).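 For nuclei count: percent of the per-plate median nuclei count of sample wells.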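 Note: compound exposure lasted 3 days before fixation.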 Conditions: exon1htt(103Q)mCFP cell line, aggregate imaging, at 2 µM; inhibition of aggregation: stronger effect = higher value; nuclei count: measured here: cell count, toxicity.
The nature of test [3]: inhibitors of E-selectin induction by TNFa, primary screen, imaging, HUVEC, immunofluorescence, MLSMR starter and 10KST1 sets (AID 487;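 active = visually confirmed hit in the image check and inhibition above 20%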;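 for inhibition: signal is fraction of cell area covered by stained E-selectin grains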;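 for nuclei count: 100% = median nuclei count of all wells on the same plate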). The settings on record: HUVEC TNFalpha-induced E-selectin immunofluorescence imaging, at 2 µM; inhibition: stronger effect = higher value; nuclei count: measured here: cell number, toxicity.
In test [4] the target is Voltage-gated potassium channel subunit beta-2 (Rattus norvegicus) (UniProt P62483). The test can be described thus: KvBeta enzyme negative modulators, primary screen, biochemical, NADPH fluorescence (AID 622;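 active = fluorescence slope higher than the sample average by over 3 SD, cut at about -0.22 in these data, passing the limit was not always enough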;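 note: slope of raw intensity against log time taken from 70 to 1610 s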). The settings on record: recombinant KvBeta, 4-cyanobenzaldehyde reduction, at 10 µM, stronger effect = higher value.
Voltage-gated potassium channel subunit beta-2 (Rattus norvegicus), sequence (P62483 whole entry, looked up): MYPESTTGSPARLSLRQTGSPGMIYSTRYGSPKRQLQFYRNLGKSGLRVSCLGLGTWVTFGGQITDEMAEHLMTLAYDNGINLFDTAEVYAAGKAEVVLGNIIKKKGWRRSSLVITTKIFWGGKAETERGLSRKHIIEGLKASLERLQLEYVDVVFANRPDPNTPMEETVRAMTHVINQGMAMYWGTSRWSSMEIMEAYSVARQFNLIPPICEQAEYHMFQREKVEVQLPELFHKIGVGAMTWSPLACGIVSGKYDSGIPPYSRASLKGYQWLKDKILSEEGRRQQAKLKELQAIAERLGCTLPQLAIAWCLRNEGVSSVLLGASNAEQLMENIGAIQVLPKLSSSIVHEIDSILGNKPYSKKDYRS
The target is the same in test [5]. The test is described as follows: KvBeta positive modulators, primary screen, biochemical, NADPH fluorescence (AID 623;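 active = NADPH fluorescence slope more negative than the mean of all samples by about 3 SD, 99.7% confidence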;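 note: fluorescence intensity change per second fitted from 20 to 320 s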). Conditions: Recombinant KvBeta, NADPH fluorescence decrease slope, 10 min; at 10 µM; stronger effect = lower value.
The target in test [6] is Alpha-2C adrenergic receptor (Homo sapiens) (UniProt P18825). The test is described as follows: modulators of alpha2C/GIRK thallium flux, primary screen, cell-based, HEK293 alpha2C/GIRK1/2 (AID 624;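 active = fluorescence slope after compound addition differing from the mean of all screened samples at 99.7% confidence, in either direction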;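 note: slope of fluorescence ratio to pre-addition baseline per second over 15 to 24 s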). The settings on record: thallium flux BTC fluorescence, at 10 µM, actives lie on both sides.
Alpha-2C adrenergic receptor (Homo sapiens), sequence (P18825 whole entry, looked up): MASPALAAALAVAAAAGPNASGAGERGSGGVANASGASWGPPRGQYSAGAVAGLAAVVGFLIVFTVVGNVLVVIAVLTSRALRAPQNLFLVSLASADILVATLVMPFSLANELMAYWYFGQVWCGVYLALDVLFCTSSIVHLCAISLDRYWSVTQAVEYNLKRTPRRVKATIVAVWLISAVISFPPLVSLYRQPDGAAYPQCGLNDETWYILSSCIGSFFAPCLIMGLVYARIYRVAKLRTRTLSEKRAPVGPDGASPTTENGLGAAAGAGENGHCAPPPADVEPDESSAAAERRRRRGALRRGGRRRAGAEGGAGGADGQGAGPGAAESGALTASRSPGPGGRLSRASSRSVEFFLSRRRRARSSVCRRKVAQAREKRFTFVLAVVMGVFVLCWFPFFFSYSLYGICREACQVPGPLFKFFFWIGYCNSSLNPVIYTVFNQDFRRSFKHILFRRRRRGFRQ
Test [7] in a line: inhibitors of Sendai virus-induced IRF3 signaling, primary screen, TLR/RLR signaling modifier project, cell-based, Sendai virus stimulus, luciferase, 10K MLSCN set (AID 602276;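 active = inhibition at or above 50% at 10 µM; inactive = inhibition below 50%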;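 note: firefly luciferase from ISG56 promoter only with Renilla not read in this screen; 0% = Sendai virus plus DMSO and 100% = medium plus DMSO without virus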). Conditions: HEK293 RL24 IRF3 luciferase reporter, at 10 µM, stronger effect = higher value. (Reporter assays use an easily measured gene product as a stand-in for the process of interest.)
A short description of test [8]: inhibitors of poly I:C-induced TLR3 signaling, primary screen, cell-based, poly I:C stimulus, luciferase, 10K MLSCN set (AID 602277;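 active = inhibition of the reporter signal at or above 50%; inactive = inhibition below 50%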). Conditions: HEK293-TLR3 RL24 IRF3 luciferase reporter, at 10 µM, stronger effect = higher value.

Consider `Cc1ccc(N2C(=O)c3ccccc3C2O)nc1` (centres undefined), for which the cell count in test [1] came to 627. For the same molecule, the inhibition in test [1] was 0.8% (inactive); in test [3], -15.9% (inactive); in test [7], 48.3% (inactive); in test [8], 41.4% (inactive). The inhibition of aggregation in test [2] is -27.7% (inactive). For the same molecule, the nuclei count in test [2] and in test [3] was 117% each time. For the same molecule, the fluorescence slope in test [4] was -0.587 (inactive). Moreover, the NADPH fluorescence slope in test [5] was -2.2e-05 (inactive). Further, in test [6], the slope is 0.00652 (inactive).
Regarding `Cc1ccc(OCCC(=O)OCC(=O)C(C)(C)C)cc1`, the cell count in test [1] came out at 542. For the same molecule, the inhibition in test [1] is -8.3% (inactive); in test [3] it was -9.5% (inactive); in test [7], 12.7% (inactive); in test [8], 27.5% (inactive). In addition, in test [2], the inhibition of aggregation was -6.7% (inactive). In addition, the nuclei count in test [2] came to 101%; in test [3], 131%. Also, in test [4], the fluorescence slope was -0.365 (inactive). The NADPH fluorescence slope in test [5] is -5.3e-05 (inactive). Moreover, the slope in test [6] was 0.0062 (inactive).
With `COc1ccc(N2CCN(c3oc(COc4ccccc4Cl)nc3C#N)CC2)cc1`, in test [1], the cell count was 451. Moreover, the inhibition is 14.6% (inactive) in test [1], -33.4% (inactive) in test [3], 2.05% (inactive) in test [7] and 15.7% (inactive) in test [8]. In addition, the inhibition of aggregation in test [2] was 5.4% (inactive). Also, the nuclei count is 95.5% in test [2] and 104% in test [3]. Also, the fluorescence slope in test [4] was -0.438 (inactive). For the same molecule, the NADPH fluorescence slope in test [5] was -0.000162 (inactive). For the same molecule, the slope in test [6] is 0.00642 (inactive).
Regarding `COCCN1Cc2cccc(C(=O)Nc3cccnc3)c2C1=O`, the cell count in test [1] turned out to be 649. For the same molecule, the inhibition in test [1] is -26.5% (inactive); in test [3] it was -39.6% (inactive); in test [7], 6.71% (inactive); in test [8] it was 5.54% (inactive). Besides, the inhibition of aggregation in test [2] is -6.7% (inactive). The nuclei count in test [2] and in test [3] was 100% throughout. Moreover, the fluorescence slope in test [4] was -0.503 (inactive). In addition, the NADPH fluorescence slope in test [5] was -0.000182 (inactive). The slope in test [6] was 0.00506 (inactive).
Consider `COc1cccc(C2C3=C(N=C4SCC(=O)N42)c2ccccc2CC3)c1OC` (centres undefined), for which, in test [1], the cell count amounted to 680. For the same molecule, the inhibition in test [1] was 1.6% (inactive); in test [3], -15.3% (inactive); in test [7], -0.493% (inactive); in test [8], 29.3% (inactive). Also, the inhibition of aggregation in test [2] was -10.8% (inactive). For the same molecule, the nuclei count in test [2] is 107%; in test [3], 98.5%. Further, the fluorescence slope in test [4] was -0.442 (inactive). For the same molecule, in test [5], the NADPH fluorescence slope is 4.1e-05 (inactive). For the same molecule, the slope in test [6] is 0.00306 (inactive).
As to `CC(=O)c1coc2ccc(OCC(=O)O)cc12`, in test [1], the cell count came to 678. Further, the inhibition is -11.2% (inactive) in test [1], -42.3% (inactive) in test [3], 6.78% (inactive) in test [7] and 15.6% (inactive) in test [8]. The inhibition of aggregation in test [2] was -4.6% (inactive). In addition, the nuclei count in test [2] and in test [3] was 110% each time. In addition, the fluorescence slope in test [4] was -0.598 (inactive). In test [5], the NADPH fluorescence slope was -4.1e-05 (inactive). Also, the slope in test [6] is 0.00474 (inactive).
In the case of `COc1cc(C2c3c(n[nH]c3C)C(=O)N2c2ccc(Br)cc2)ccc1O` (centres undefined), the cell count in test [1] was found to be 677. Moreover, the inhibition in test [1] was -3.9% (inactive); in test [3], 3.2% (inactive); in test [7], 8.55% (inactive); in test [8], 24.2% (inactive). Moreover, in test [2], the inhibition of aggregation was 1.5% (inactive). In addition, the nuclei count was determined as 100% in test [2] and 106% in test [3]. Further, the fluorescence slope in test [4] is -0.408 (inactive). For the same molecule, the NADPH fluorescence slope in test [5] is -1.5e-06 (inactive). Also, the slope in test [6] was 0.00373 (inactive).
Regarding `CC1CN(CC(O)COc2ccccc2C(C)(C)C)CC(C)O1` (centres undefined), in test [1], the cell count is 609. The inhibition in test [1] is -29.6% (inactive); in test [3], -32.5% (inactive); in test [7] it was 10.2% (inactive); in test [8] it was 23.2% (inactive). Further, the inhibition of aggregation in test [2] is -10.6% (inactive). The figures for the nuclei count in test [2] and in test [3] were 108% and 101%, respectively. In test [4], the fluorescence slope was -0.509 (inactive). Besides, in test [5], the NADPH fluorescence slope is 1.1e-05 (inactive). In addition, the slope in test [6] was 0.00559 (inactive).
As to `Cc1cc(C)cc(NC(=O)C2CCCN(c3nccc(C)n3)C2)c1` (centres undefined), the cell count in test [1] came to 373. For the same molecule, the inhibition is -6% (inactive) in test [1], -57.3% (inactive) in test [3], 9.71% (inactive) in test [7] and 18.5% (inactive) in test [8]. Further, in test [2], the inhibition of aggregation was -20.4% (inactive). For the same molecule, the nuclei count in test [2] stood at 115%; in test [3] it was 117%. The fluorescence slope in test [4] is -0.463 (inactive). In addition, the NADPH fluorescence slope in test [5] was -8.4e-05 (inactive). Further, in test [6], the slope is 0.00586 (inactive).
Turning to `O=C(c1ccc2c(c1)OCCO2)C1CCN(C(=O)c2ccc(F)cc2)CC1`, the cell count in test [1] was found to be 326. In addition, the inhibition in test [1] is -10% (inactive); in test [3], -77.5% (inactive); in test [7], 7.11% (inactive); in test [8], -2.46% (inactive). For the same molecule, the inhibition of aggregation in test [2] was -12% (inactive). The figures for the nuclei count in test [2] and in test [3] were 110% and 126%, respectively. Moreover, the fluorescence slope in test [4] was -0.514 (inactive). Also, the NADPH fluorescence slope in test [5] is -4.4e-05 (inactive). Moreover, the slope in test [6] is 0.00672 (inactive).
With `Cc1ccc(-n2c3c(cc(C(=O)NC4CCSC4=O)c2=O)C(=O)CC(C)(C)C3)cc1` (centres undefined), the cell count in test [1] stood at 294. Besides, the inhibition in test [1] is 7.2% (inactive); in test [3], -48.3% (inactive); in test [7] it was -0.246% (inactive); in test [8], 38.6% (inactive). Further, the inhibition of aggregation in test [2] is 7% (inactive). Besides, the nuclei count was 100% in test [2] and 97.9% in test [3]. Further, in test [4], the fluorescence slope is -0.458 (inactive). Besides, the NADPH fluorescence slope in test [5] was -8.6e-06 (inactive). Further, the slope in test [6] is 0.00353 (inactive).
For the molecule `O=C(NCC1COc2ccccc2O1)c1ccccc1` (centres undefined), in test [1], the cell count came out at 279. Also, the inhibition in test [1] was -1.7% (inactive); in test [3] it was 7.4% (inactive); in test [7], -21% (inactive); in test [8], -82.8% (inactive). Further, the inhibition of aggregation in test [2] was -0.5% (inactive). Also, the values for the nuclei count in test [2] and in test [3] were 104% and 90.3%, respectively. For the same molecule, the fluorescence slope in test [4] is -0.62 (inactive). Further, the NADPH fluorescence slope in test [5] was 3.5e-06 (inactive). Also, the slope in test [6] was 0.00453 (inactive).
Consider `C/C=C(\C)c1nnc(NC(=O)OCC)s1`, for which the cell count in test [1] turned out to be 743. Further, the inhibition in test [1] is -5% (inactive); in test [3], -52% (inactive); in test [7] it was -36.1% (inactive); in test [8], -51.1% (inactive). In addition, the inhibition of aggregation in test [2] was -16% (inactive). The nuclei count in test [2] worked out at 115%; in test [3], 110%. Further, in test [4], the fluorescence slope is -0.342 (inactive). Also, in test [5], the NADPH fluorescence slope is -5.8e-05 (inactive). Also, the slope in test [6] was 0.00534 (inactive).
Turning to `Cn1c(=O)c2c(-c3ccccc3)n(CCCN3CCOCC3)cc2n(C)c1=O`, in test [1], the cell count is 953. The inhibition in test [1] was 7.9% (inactive); in test [3] it was -6.9% (inactive); in test [7], -9.43% (inactive); in test [8], -18.1% (inactive). Further, the inhibition of aggregation in test [2] was -17.3% (inactive). Besides, the results for the nuclei count in test [2] and in test [3] were 108% and 102%, respectively. In addition, the fluorescence slope in test [4] is -0.574 (inactive). The NADPH fluorescence slope in test [5] was -2.7e-08 (inactive). In addition, in test [6], the slope was 0.00936 (inactive).
